Test results as given in PubChem BioAssay (NCI).
Where “and” joins values, the source holds several entries; their conditions need not be identical. Equal values may be shown once. About 83,000 compounds went through this panel and 20% of them were active in at least one assay; those are over-represented in the sample as a whole.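 Growth was measured after 48 h exposure to one concentration of compound in 96-well plates. Values under 10 count as active.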 Calls of active or inactive are those of the source.

Test system: MDA-MB-435 melanoma
Assay: NCI-60 one-dose screen, 48 h (100 = growth as untreated, 0 = no growth, -100 = all killed)
Conditions: 10 µM
Protocol: Growth inhibition of the MDA-MB-435 human Melanoma tumor cell line is measured as a screen for anti-cancer activity. Cells are grown in 96 well plates and exposed to the test compound for 48 hours. Compounds are tested at a single concentration, which is 10^-5 M for most compounds. The reported endpoint is percent growth (GI% or GIPRCNT), where numbers from 0 - 100% represent growth inhibition, and numbers from -100% - 0 represent cell death. For example, a value of 40 represents 60% growth inhibition. A value of 0 means no net growth occurred over the course of the experiment. A value of -40 indicates 40% of cells at the beginning of the experiment died by the end of the experiment. A value of -100 means all cells are dead at the end of the experiment.
NCI-60 Human Tumor Cell Lines Screen was performed using the standard one-dose NCI protocol, which is described in more detail at https://dtp.cancer.gov/discovery_development/nci-60/default.htm.
Compounds with GIPRCNT values below 10 were considered active. Activity score was based on GIPRCNT using the following formula: […]
Score is 0 for GIPRCNT values of 100 or above, 50 for GIPRCNT values of 0, and 100 for GIPRCNT values of -100.

SMILES | growth
COc1ccc(C(=O)/C=C/c2ccc(OCc3cccc(C(F)(F)F)c3)c(OC)c2)cc1OC | 86.3% (inactive)
CC(=O)/C=C/c1ccc(OCc2ccc(Cl)cc2)cc1 | 94.5% (inactive)

Same assay, conditions: 10 µM unless noted

SMILES | growth
CCN1C(=S)N(CC)C2C1NC(=S)N2/N=C/C=C/c1ccccc1 (stereo not given) | -39% (active)
CC[C@]1(O)CC2CN(CCc3c([nH]c4ccccc34)C(C(=O)OC)(c3cc4c(cc3OC)N(C=O)[C@H]3[C@@](O)(C(=O)OC)[C@H](OC(C)=O)[C@]5(CC)[C@@H]6C[C@@H]6CN6CC[C@]43[C@@H]65)C2)C1 (stereo not given in full) | -53.2% (active)
COc1ccc(-c2nc(Cl)c3c(C)nn(-c4ccc(F)cc4)c3n2)cc1 | 112% (inactive)
CC/C=C\C/C=C\C[C@H](O)C/C=C1/C(=O)C=C[C@@H]1C/C=C\CCCC(=O)OC | -16.4% (active)
CCC(=O)Oc1cc(Cl)c(Cl)cc1Cl | 107% (inactive)
Cc1cnc(C(=O)NNc2nc3sc4c(c3c(=O)[nH]2)C(C)CCC4)cn1 (stereo not given) | 31.4% (inactive)
O=[N+]([O-])c1ccc(S(=O)Cc2ccccc2)c([N+](=O)[O-])c1 (stereo not given) | 76.2% (inactive) and 78% (inactive)
COc1ccc(NC(=O)Nc2ccccc2CNc2nc(Nc3ccc(OCCN4CCCC4)cc3)ncc2Cl)cc1 | -70.9% (active)
COc1ccc(/C=C2\COc3ccc(O)c(O)c3C2=O)c(OC)c1OC | 8.59% (active)
NC(=O)c1c(NC(=O)/C=C/c2cccs2)sc2c1CCC(=O)C2 | 14.2% (inactive)
COc1ccc(Cn2cc(C(=O)Nc3cccnc3Nc3ccccc3)nn2)cc1 | 96.5% (inactive)
CC(C)(C)CC(N)=O | 109% (inactive)
Cc1ccc(Cc2cnc(NC(=O)c3cc(C)oc3C)s2)cc1 | 4.22% (active)
COC(=O)/C=C1/SC(=Nc2ccc([N+](=O)[O-])cc2)N(CCc2c[nH]c3ccccc23)C1=O | 55.5% (inactive)
CCCCCCCCn1ccc2cc(NC(=O)CN3CCN(c4nc(C)cc(N5CCCCC5)n4)CC3)ccc21 | 92.4% (inactive)
CC(=O)OC[C@]12CCC(C)(C)C=C1[C@H]1CC[C@@H]3[C@@]4(C)CCCNC(C)(C)[C@@H]4CC[C@@]3(C)[C@]1(C)CC2 | 29.7% (inactive)
COc1ccc(-c2cc(-c3cc(OC)c(OC)c(OC)c3)c(C#N)c(=O)n2CCCCC(=O)O)cc1 | 80.2% (inactive)
Cn1c(=O)c2c(nc(Nc3cc(=O)[nH]c(=O)[nH]3)n2Cc2ccccc2)n(C)c1=O | -73% (active)

SMILES | growth
Cc1nnc(NS(=O)(=O)c2ccc(N=Nc3ccc(N)nc3N)cc2)s1 | 115% (inactive) and 105% (inactive)
O=C([C@H]1C[C@H]1c1ccc(S(F)(F)(F)(F)F)cc1)N1CCN(c2cc(Cl)ccc2C(F)(F)F)CC1 | 102% (inactive)
COCCOc1cc2ncnc(N3CCN(S(=O)(=O)c4ccccc4Cl)CC3)c2cc1OCCOC | 10.5% (inactive)
CCc1c2c(nc3ccc(OCc4ccc(B5OC(C)(C)C(C)(C)O5)cc4)cc13)-c1cc3c(c(=O)n1C2)COC(=O)[C@]3(O)CC | 9.46% (active)
CC(=O)Nc1c(I)c(NC(C)=O)c(I)c(C(=O)O)c1I | 101% (inactive) and 102% (inactive)
Cn1cc(-c2csc(-c3c[nH]c4ccc(F)cc34)n2)c2cnccc21 | -90.5% (active)
Cc1nn(-c2nc(-c3cc4ccccc4oc3=O)cs2)c(C)c1N=Nc1ccccc1 | 101% (inactive)
O=C1N=c2ccccc2=C1c1sc(=S)n(C2CC(=O)N(c3ccc(Cl)cc3)C2=O)c1O (stereo not given) | 102% (inactive)
CCCCCCCCCCCCCCCC(=O)O[C@@H]1[C@@H](O)[C@@H](O)C([C@H](NC(=O)[C@@H]2C[C@@H](CCC)CN2C)[C@H](C)Cl)O[C@@H]1SC (stereo not given in full) | 107% (inactive)
COc1ccc(C2Nc3nc(SC)nc(N)c3N=C3c4ccccc4CCC32)cc1 (stereo not given) | 93.2% (inactive)
COc1cc(NC2CCCCC2O)c2nc(-c3ccc(Cl)cc3)ccc2c1 (stereo not given) | 68.4% (inactive) and 86.5% (inactive)
Cc1cc(N2CCN(CC(=O)Nc3ccc4c(ccn4Cc4ccccc4)c3)CC2)nc(N2CCCCCC2)n1 | 60.7% (inactive)
COc1ccc(/C=C/C(=O)c2cc3c(N)c(C(=O)Nc4ccccc4Cl)sc3nc2C)cc1 | -61.6% (active)
CN(C)CCN1C(=O)c2c(c3c4ccccc4n4c3c3c2c2ccccc2n3C2CC(O)C(O)C4(C)O2)C1=O (stereo not given) | 32.1% (inactive)
O=Nc1ccc(NO)c2ccccc12 | 107% (inactive) and -57.8% (active)
CCCCC(NC(=O)CN1C(=O)/C(=C/C(C)=C/c2ccccc2)SC1=S)C(=O)O (stereo not given) | 104% (inactive)
COc1cc(-c2nc3occn3c2-c2ccnc(NCCCNS(=O)(=O)c3ccc(O)cc3)n2)ccc1F | 47.7% (inactive)
[2H]C([2H])([2H])Oc1cc(F)ccc1/C=C/C(=O)/C=C(/C=C/c1ccc(F)cc1OC([2H])([2H])[2H])OB(F)F | 16.5% (inactive)

Same assay, conditions: 100 µM

SMILES | growth
COc1ccc(C(=O)/C=C/c2ccc(OCc3cccc(C(F)(F)F)c3)c(OC)c2)cc1OC | 12% (inactive)
CC(=O)/C=C/c1ccc(OCc2ccc(Cl)cc2)cc1 | 23.1% (inactive)
